Sampled rows, rich in hits. Any-hit rate of the full collection: about 3.3%.
Sm TGR block = qHTS Assay for the Inhibitors of Schistosoma Mansoni Peroxiredoxins; Schistosoma mansoni thioredoxin glutathione reductase (TGR), Q962Y6; purified TGR, DTNB reduction, TNB absorbance 405 nm; Potency, µM (series often up to 114 µM), actives largely listed as inhibitors; actives 3% (n = 360,000); further: nearly all actives have a fitted effect of over 60% in size
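TGR 20 nM + NADPH 100 uM (dispensed conc.), cpd preinc 15 min RT; start with NADPH (500 uM addition) then DTNB (15 mM addition). Kinetic TNB absorbance, 405 nm filter. Four-parameter Hill fit across titration.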
AmpC no deterg = qHTS Inhibitors of AmpC Beta-Lactamase (assay without detergent); P00811; AID 485341, 2010; AmpC nitrocefin hydrolysis, absorbance 480 nm, 0.0001% Triton; actives 0.52% (n = 330,000); Potency, µM (series often up to 57.1 µM), most hits filed as inhibitors; further: nearly all actives have a fitted effect of over 20% in size
Target sequence (P00811 whole entry, looked up): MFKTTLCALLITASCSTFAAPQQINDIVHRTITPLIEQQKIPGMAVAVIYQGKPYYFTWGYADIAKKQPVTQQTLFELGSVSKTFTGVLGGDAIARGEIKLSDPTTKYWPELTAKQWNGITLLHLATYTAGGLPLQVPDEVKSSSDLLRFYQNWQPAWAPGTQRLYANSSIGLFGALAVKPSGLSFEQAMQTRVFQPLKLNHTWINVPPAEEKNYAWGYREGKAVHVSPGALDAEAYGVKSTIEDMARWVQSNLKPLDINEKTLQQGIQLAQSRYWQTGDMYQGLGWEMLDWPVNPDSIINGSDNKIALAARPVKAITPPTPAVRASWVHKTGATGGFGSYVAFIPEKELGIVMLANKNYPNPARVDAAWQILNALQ
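20 mM phosphate pH 7.0 + 0.01% (detergent screen) or 0.0001% Triton X-100; 5.3 nM AmpC reagent; cpd preinc 15 min RT; nitrocefin (800 uM stock) to start; A480 q20 s × 4 min; Activity was normalised to no-enzyme and no-compound control wells.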
AmpC inh detg = qHTS Inhibitors of AmpC Beta-Lactamase (assay with detergent); P00811; AmpC hydrolysis of nitrocefin, absorbance 480 nm, 0.01% Triton; Potency, µM (series often up to 114 µM), usual class: inhibitors; actives 0.041% (n = 370,000); further: nearly all actives have a fitted effect of over 25% in size
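20 mM phosphate pH 7.0 + 0.01% (detergent screen) or 0.0001% Triton X-100; 5.3 nM AmpC reagent; cpd preinc 15 min RT; nitrocefin (800 uM stock) to start; A480 q20 s × 4 min; Activity was normalised to no-enzyme and no-compound control wells.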
Hits are given with their value; [ ] = remark or other dose. The call rests on the fitted dose curve; in most records, active means well fitted curve in the direction sought with a large enough effect; inconclusive means small, poorly fitted or top-dose-only effect, or another doubt; inactive means no such curve, though single readings can be large; an effect the other way counts as inactive or inconclusive.

For Cc1ccc(-c2nc3cc(C(C)C)ccc3o2)cc1NC(=O)c1cccs1 the results were Sm TGR block inactive and AmpC inh detg inactive.
For COc1ccc(Cn2c(C(=O)O)c(CNCc3ccco3)c3ccc(OC)cc32)cc1 the results were Sm TGR block inactive and AmpC inh detg inactive.
Screening CCN1CCc2nc(N)sc2C1 returned Sm TGR block inactive, AmpC no deterg inactive and AmpC inh detg inactive.
Screening CCOC(=O)COc1ccc(S(=O)(=O)NCc2ccco2)cc1 returned Sm TGR block 50µM, AmpC no deterg inactive and AmpC inh detg inactive.
COc1cccc(C(=O)NCCS(=O)(=O)NCc2ccco2)c1 was read as Sm TGR block inconclusive, AmpC no deterg inactive and AmpC inh detg inactive.
Screening CCOc1ccccc1CN(CCc1ccc2c(c1)OCO2)Cc1ccc(CC)cc1 returned Sm TGR block inactive and AmpC inh detg inactive.
For COc1ccc(NC(=O)C(C(C)C)N2Cc3ccccc3C2=O)cc1 (configuration not stated) the results were Sm TGR block inactive and AmpC inh detg inactive.
`Cc1cc(C)n(-c2ncc3c(n2)N(CCO)CCOC3=O)n1` gave Sm TGR block inactive, AmpC no deterg inactive and AmpC inh detg inactive.
`CN1CC(C(=O)O)Cc2c1ccc1ccccc21` (configuration not stated) gave Sm TGR block 20µM, AmpC no deterg inactive and AmpC inh detg inactive.
`CCOc1ccc(CNC(=O)c2ccc3c(c2)nc2n3CCCCC2)cc1` gave Sm TGR block inactive and AmpC inh detg inactive.
`O=C(C#Cc1ccccc1)c1cccc([N+](=O)[O-])c1` gave Sm TGR block 0.251µM, AmpC no deterg inactive and AmpC inh detg inconclusive.
CCOC(=O)c1ccccc1NC(=O)c1sc2nc3n(c(=O)c2c1C)CCCC3 was read as Sm TGR block 45µM and AmpC inh detg inactive.
`CC1=Nc2ccccc2/C1=C\c1nc(-c2ccccc2)oc1O` gave Sm TGR block inconclusive, AmpC no deterg inactive and AmpC inh detg inconclusive.
`O=C(CCN1CCN(c2ccccc2F)CC1)Nc1ccc2c(c1)OCO2` gave Sm TGR block inactive, AmpC no deterg inactive and AmpC inh detg inactive.
COc1ccc(S(=O)(=O)N(CCc2ccccc2)CC(=O)Nc2cccc(OC)c2)cc1 was read as Sm TGR block inactive and AmpC inh detg inactive.
`Cc1cc2c(s1)c1c(n2C)C(=O)N(Cc2ccccc2F)C1` gave Sm TGR block inactive, AmpC no deterg inactive and AmpC inh detg inconclusive.
CC(=O)Nc1cccc(NC(=O)C(=O)NCCc2csc3nc(-c4ccccc4F)nn23)c1 was read as Sm TGR block inactive and AmpC inh detg inactive.
Screening O=c1cc(-c2ccc(O)cc2)oc2c1ccc1ccccc12 returned Sm TGR block inactive, AmpC no deterg inactive and AmpC inh detg inactive.
Screening Cc1ccc(S(=O)(=O)c2ccc([N+](=O)[O-])cn2)cc1 returned Sm TGR block 0.1µM, AmpC no deterg inactive and AmpC inh detg inactive.
For NC(=O)c1sc2nc3c(c(-c4ccco4)c2c1N)CCCC3 the results were Sm TGR block inactive, AmpC no deterg inactive and AmpC inh detg inconclusive.
O=C(COC(=O)/C=C/c1cccs1)Nc1ccccc1Cl was read as Sm TGR block inactive, AmpC no deterg inactive[11.4 µM] and AmpC inh detg inactive.
`COc1ccccc1CNC(=O)C(=O)NCC(c1ccco1)S(=O)(=O)c1cccs1` (configuration not stated) gave Sm TGR block 8.91µM and AmpC inh detg inactive.
Oc1c(Br)c(Br)c(Br)c(Br)c1Br was read as Sm TGR block 3.5µM, AmpC no deterg inactive and AmpC inh detg inactive.
COc1cc(N=C2C(=O)N3c4c(cccc42)C(C)=CC3(C)C)cc(OC)c1 was read as Sm TGR block inactive, AmpC no deterg inactive and AmpC inh detg inactive.
c1ccc(-c2cnc(CSc3nnc4ccccn34)o2)cc1 was read as Sm TGR block 10µM, AmpC no deterg inactive and AmpC inh detg inactive.
For Cc1cc(C)c(Cn2c3ccccc3c3cnn(CC(=O)NCC(C)c4ccccc4)c(=O)c32)c(C)c1 (configuration not stated) the results were Sm TGR block inactive and AmpC inh detg inactive.
For COC(=O)c1sc2cccc(F)c2c1S(=O)(=O)NCc1ccc(F)cc1 the results were Sm TGR block inactive and AmpC inh detg inactive.
Screening Cc1c(NC(=O)CN2C(=O)NC(CCc3ccccc3)C2=O)c(=O)n(-c2ccccc2)n1C (configuration not stated) returned Sm TGR block 22µM, AmpC no deterg inactive and AmpC inh detg inconclusive.
For N=C1/C(=C\c2ccc(-c3cccc(C(=O)O)c3)o2)C(=O)N=C2SC=C(c3ccccc3)N12 the results were Sm TGR block inactive, AmpC no deterg inactive and AmpC inh detg 56µM.
Screening CCC(Sc1nc2ccccc2c2nc(CCn3c(C)nc4ccccc43)nn12)C(=O)Nc1ccc(F)cc1 (configuration not stated) returned Sm TGR block inactive and AmpC inh detg inactive.
Screening CCCOc1cc(N)ccc1C(=O)OCCN(CC)CC returned Sm TGR block inactive, AmpC no deterg inactive and AmpC inh detg inconclusive.
CC(C)(C)OC(=O)NCC1CCN(S(=O)(=O)Cc2ccccc2)CC1 was read as Sm TGR block inactive, AmpC no deterg inactive and AmpC inh detg inconclusive.
For Cc1ccc(Nc2cnn(C34CC5CC(CC(CC(=O)O)(C5)C3)C4)c(=O)c2Cl)cc1C the results were Sm TGR block inactive, AmpC no deterg inactive and AmpC inh detg inconclusive.
Screening COc1ccccc1CNC(=O)CSc1ncc(S(=O)(=O)c2ccc(C)c(Cl)c2)c(=O)[nH]1 returned Sm TGR block inactive and AmpC inh detg inactive.
Cc1ccc(/C=C/C(=O)c2ccccc2O)cc1 was read as Sm TGR block inactive, AmpC no deterg inactive and AmpC inh detg inactive.
O=C(Nc1ccc2c(c1)nc1n2CCSC1)c1ccco1 was read as Sm TGR block 14µM, AmpC no deterg inactive and AmpC inh detg inactive.
Screening O=C(N/N=C/C=C/c1ccccc1[N+](=O)[O-])c1cccs1 returned Sm TGR block inactive, AmpC no deterg inactive and AmpC inh detg inactive.
Screening COc1cccc(Nc2nc(-c3ccccc3O)nc3ccccc23)c1 returned Sm TGR block inactive, AmpC no deterg inactive and AmpC inh detg inactive.
O=C(C1=C[C@H](c2csc3ccccc23)C[C@H](OCc2ccc(CO)cc2)O1)N1CCN(Cc2ccccc2)CC1 was read as Sm TGR block 14.1µM, AmpC no deterg inactive and AmpC inh detg inactive.

Assay outcomes (PubChem BioAssay)
